# ChEMBL document CHEMBL4513216, “Probing the Open Global Health Chemical Diversity Library for Multistage-Active Starting Points for Next-Generation Antimalarials” (ACS Infect Dis, 2020)
# Out of some 68,000 compounds screened, about 2,700 (4%) showed an effect of 50% or more. Only a selection was taken, and strong results are over-represented in it overall.
# System: Plasmodium berghei
# Experiment: Screen against P. berghei liver stage (PbLuc), transformed with Luciferase, at 2uM
# Format: functional, HepG2
# Conditions: tested at 2 uM
row,Structure (SMILES),INHIBITION
1,COc1c(CNC2CCOc3c(Cl)cccc32)c(C)nn1C (stereo unspecified),24.64%
2,CC(Cn1cncn1)NC(=O)Nc1ccc(COC2CCCC2)cc1 (stereo unspecified),1.01%
3,CN1CCOC(CNCc2csc(C3CCCC3)n2)C1 (stereo unspecified),60.71%
4,CN(Cc1ccc2c(c1)OCO2)C(=O)C1CC(c2cccc(F)c2)=NO1 (stereo unspecified),53.68%
5,CCN(C)S(=O)(=O)N1CCC(C(O)c2ccc(F)cc2)CC1 (stereo unspecified),52.98%
6,Cc1nsc(NC(=O)N2CCC(C(C)(C)O)CC2)n1,-0.55%
7,Cc1ccc(CN2CC[C@H](c3nnc(COc4ccc(F)cc4)o3)C2)o1,17.76%
8,Cc1cccc(-c2nc(CN3CCc4c(ncn4C)C3)no2)c1,14.82%
9,O=C(c1ccco1)N1CC[C@@H]2O[C@H](COCCN3CCCC3)CC[C@@H]21,15.88%
10,CCC1CN(C(=O)c2cc(CN(C)CCc3ccccc3)on2)CCO1 (stereo unspecified),-11.41%
11,CC(C)(Oc1ccc2c(c1)CCCC2=O)C(=O)NCc1ccco1,15.88%
12,Cc1ccc(C(=O)N(C2CC2)C2CC(=O)NC2=O)cc1F (stereo unspecified),59.93%
13,CCc1cc(NCCNC(C)=O)nc(N2CCCC2)n1,-36.65%
14,CC(C)OCCN1CCN(C(=O)c2cccc(CC#N)c2)CC1,5.72%
15,CCn1nc(C)c2nc(C)nc(NCCc3ccc(C)cc3)c21,9.79%
16,Cn1cc(CN2CCCC(CCc3ccccc3C(F)(F)F)C2)cn1 (stereo unspecified),24.55%
17,Cc1ncc(CN(C)C(=O)Nc2cccc(CN3CCOC3=O)c2)s1,56.2%
18,COCCNC(=O)[C@H]1CC[C@@H]2[C@@H](CCN2c2ncc(F)cn2)O1,31.65%
19,CCC(=O)NCc1cc(Br)c(OC)c(OC)c1,-11.19%
20,CS(=O)(=O)NC1CC(=O)N(c2ccccc2Cl)C1 (stereo unspecified),34.28%
21,CCOc1cc(C(=O)N2CCCC(c3noc(C)n3)C2)ccn1 (stereo unspecified),-29.94%
22,Cc1ccc(Nc2nccc(C3CN(CC(N)=O)C3)n2)nc1,9.79%

row,Structure (SMILES),INHIBITION
1,CCc1ncncc1C(=O)N1CCN(Cc2ccsc2)CC1,-45.83%
2,CS(=O)(=O)c1cccc(OCC(=O)N2CCCC2c2ccc[nH]2)c1 (stereo unspecified),9.27%
3,CCc1nc(-c2ccc(NC(=O)N3CCC4(CC3)OCCO4)cc2)no1,-16.82%
4,COc1cc(NC(=O)c2ccc(C)cc2C)c(C(=O)N(C)C)cc1OC,26.48%
5,O=C(c1cccc(S(=O)(=O)NCCc2nccs2)c1)N1CCOCC1,3.58%
6,CN(CCc1ccccc1)C(=O)c1cc(CN2CCC(O)CC2)on1,-10.41%
7,CC(C)N(CCO)C(=O)C1CCC(=O)N(CCc2cccc(F)c2)C1 (stereo unspecified),66.74%
8,CN(Cc1ccoc1)C(=O)C1CC(=O)N(Cc2ccncc2)C1 (stereo unspecified),10.91%
9,O=C(C1CCC1)N1CCC2(CC1)OCCO2,11.87%
10,Cc1csc(N2CCN(C(=O)NCCNc3ncccn3)CC2)n1,-10.6%
11,CCc1nc(C2CCCN2C(=O)CCn2cncn2)no1 (stereo unspecified),7.54%
12,COCCN(C(=O)c1cc(C)no1)c1ccc(C#N)cc1,-43.03%
13,Cc1ccc(C(=O)N2C[C@@H]3CCCO[C@@H]3[C@H](N3CCOCC3)C2)cn1,-35.23%
14,O=C(c1cn2ccsc2n1)N1CCN(CC2CC2)[C@@H]2CS(=O)(=O)C[C@@H]21,-18.12%
15,CCc1nnc2n1CCN(Cc1cc(Cl)c3c(c1)OCCCO3)C2,-3.57%
16,Cn1cc(CN2CCCC3(COCCN(c4cccnc4)C3)C2)cn1 (stereo unspecified),18.15%
17,c1ccc(-c2cc(CNCCCC3CCOC3)c3nnnn3c2)cc1 (stereo unspecified),22.81%
18,Cn1cccc(NC(=O)N2CCC(COCc3ccccc3)C2)c1=O (stereo unspecified),-5.79%
19,O=C(CCc1cc(F)ccc1F)NS(=O)(=O)c1ccc2c(c1)OCCO2,66.28%
20,Cn1cc(CN2CCc3c(COCC4CC4)cncc3C2)cn1,-11.66%
21,CCN(CC)CCn1c(NC(=O)c2scnc2C)nc2ccccc21,-34.06%
22,CCNC(=O)[C@@H]1C[C@@H](NC(=O)c2ccsc2)CN1CCCSC,68.61%

row,Structure (SMILES),INHIBITION
1,CC(C)CN1CCC(C(=O)Nc2cc(C(F)(F)F)c[nH]c2=O)CC1,-68.89%
2,Cc1cncc(C2CCCN(C(=O)c3cnco3)C2)n1 (stereo unspecified),-10.44%
3,Cc1nc(CN2CCc3ncnc(-c4ccsc4)c3CC2)cs1,8.62%
4,CCS(=O)(=O)NCC(Cc1cccc(F)c1)N1CCNC1=O (stereo unspecified),-35.92%
5,N#CCSCCCN1CCC(C(=O)N2CCCCCC2)CC1,-28.22%
6,Cc1ccc(C(=O)N2CCCCC2c2[nH]ncc2S(C)(=O)=O)cn1 (stereo unspecified),19.75%
7,CN(C)c1ccc(CNCc2cnc(N3CCOCC3)nc2)cn1,-160.54%
8,CCc1n[nH]c(C2CN(Cc3nnc(C4CCC4)o3)CCO2)n1 (stereo unspecified),-45.21%
9,CC(=O)N1CCCC(c2ccnc(Nc3cnccn3)n2)C1 (stereo unspecified),-39.95%
10,C=Cc1ccc(C(=O)N2CCCC(Nc3ccc(OC)cc3)C2)cc1 (stereo unspecified),19.42%
11,CCc1nc(C2CCCN(C(=O)c3ccc(O)nc3)C2)no1 (stereo unspecified),9.82%
12,Cn1ncc2c(NC3CCC3)nc(-c3ccncc3)nc21,-24.62%
13,O=C(CCCc1nnc(-c2ccccc2)o1)N1CCN(CCO)CC1,36.65%
14,CCc1ccc2c(C3CN(S(C)(=O)=O)C3)ncn2c1,28.81%
15,COc1cc(N2C[C@@H]3COC[C@]3(COCc3cccc(C)n3)C2)ncn1,0.14%
16,CCCC(=O)N1CCC2(CC1)OCCO2,38.51%
17,O=C(CSc1ccc(F)cc1)NS(=O)(=O)c1ccc2c(c1)OCCO2,13.91%
18,CC(c1cccc(O)c1)N(C)S(=O)(=O)c1cccnc1 (stereo unspecified),-18.09%
19,Cc1ccc2[nH]c(C3CCN(C)CC3)nc2c1,-5.34%
20,COc1ccccc1N1CCN(CC[C@H](O)c2ccccc2)CC1=O,-23.57%
21,CC(=O)NCC1CCC2(CCN(c3ncnc4oc(C)nc34)CC2)O1 (stereo unspecified),-7.91%
22,Cc1cc(C[C@@H]2COC[C@@H]2NC(=O)CN2CCCC2)on1,-56.02%

row,Structure (SMILES),INHIBITION
1,CNc1cncc(C2CCN(C(=O)c3coc(C)n3)CC2)n1,-16.56%
2,Cc1ncoc1C(=O)N1CC[C@@]2(C[C@H](NS(C)(=O)=O)CCO2)C1,-43.98%
3,Oc1cc(C2CCCN(Cc3cccs3)C2)nc(-c2ccccn2)n1 (stereo unspecified),30.29%
4,Cc1cc(CN2CCN(C(=O)NCc3ccco3)CC2)no1,-24.5%
5,CCN1CCOC(CNCc2ccc(OCc3ccccn3)cc2)C1 (stereo unspecified),50.75%
6,CCOCC(=O)N1Cc2nccn2CC(CN(C)C)C1 (stereo unspecified),-8.84%
7,c1ccc(N2CCCC3(COCCN(c4nccs4)C3)C2)nc1 (stereo unspecified),-29.98%
8,CCC(C)NC(=O)c1ccc(-c2ccco2)[nH]c1=O (stereo unspecified),31.51%
9,CN(Cc1ccco1)C(=O)NCc1ccnc(SC(C)(C)C)c1,53.29%
10,COCCO[C@@H]1C[C@H]2CN(C(=O)c3cnccn3)CCN2C1,-1.27%
11,CNC(=O)[C@@H]1C[C@H](N)CN1S(=O)(=O)c1cc(Cl)cc(Cl)c1O,92.61%
12,O=C(c1cnccn1)N1CCCC(Cc2cncc3ccccc23)C1 (stereo unspecified),99.92%
13,O=C(CCCc1nc(-c2ccccc2)no1)N1CCN(CCO)CC1,41.76%
14,CCc1nc(N2CCCC(O)(CO)CC2)ncc1C (stereo unspecified),32.1%
15,CN(CCNC(=O)N1CCN(Cc2ccon2)CC1)c1ccccc1,-5.97%
16,Nc1ncccc1CN1C[C@@H](C(=O)O)[C@H](c2cccc(F)c2)C1,1.22%
17,O=C(C1CCCC1)N1CCC(c2ccnc(Nc3cnccn3)n2)C1 (stereo unspecified),37.81%
18,CNc1cncc(C2CCN(C(=O)c3cnco3)CC2)n1,56.93%
19,CC(=O)N(Cc1ncc(C)o1)C1CCN(Cc2cccnc2)C1 (stereo unspecified),41.72%
20,Cc1cccc(N2CC3(CCN(c4nncs4)C3)CC2=O)c1 (stereo unspecified),5.77%
21,COCCSCC(=O)NCc1ccnc(N(C)C)c1,50.61%
22,CCn1c(NCc2ccccc2)nc2c(C)nn(C)c2c1=O,-1.65%

row,Structure (SMILES),INHIBITION
1,CCN(C)S(=O)(=O)N1CCC(C(O)c2ccc(Cl)cc2)CC1 (stereo unspecified),-11.41%
2,CCc1nc(C2CCCN2Cc2nc3ccccc3o2)no1 (stereo unspecified),-32.11%
3,CC(=O)NCCNC(=O)CN1CCOC(Cn2cccn2)C1 (stereo unspecified),-21.68%
4,O=C(C1CCCC1)N1CCCC1c1nnc2n1CCCCC2 (stereo unspecified),-15.83%
5,Cc1nonc1CN(C)c1nc(-c2ccco2)nc2c1CCN(C)CC2,38.91%
6,CN1CCN(S(C)(=O)=O)Cc2cccnc21,58.97%
7,CC(=O)Nc1nc(C(=O)N2CCCC(n3nc(C)nc3C)C2)cs1 (stereo unspecified),9.17%
8,Cc1cc(C)nc(C2CCN(c3ccncn3)C2)n1 (stereo unspecified),80.06%
9,COc1ccccc1C(=O)N1CC(=O)N(Cc2ccco2)CC(O)C1 (stereo unspecified),-8.2%
10,COc1ccc(CCN2CCCC(CN(C)Cc3ccc(C)o3)C2)cc1 (stereo unspecified),54.59%
11,O=S(=O)(c1ccc2c(c1)OCCO2)N1CCC(OCc2ccccn2)C1 (stereo unspecified),-26.14%
12,Cc1nn(C)c(Cl)c1C1CCCN1Cc1nc(C2CC2)no1 (stereo unspecified),51.94%
13,Cc1nc(CN2CCC3(CCN(C(=O)c4ccoc4C)CC3)C2)cs1,-13.88%
14,Cc1noc(CN(C)c2nc(-c3ccco3)nc3c2CCN(C)CC3)n1,18.14%
15,CCc1nc(C2CCCN2CCCS(N)(=O)=O)no1 (stereo unspecified),22.29%
16,Cc1nnc(N2CCOC(C)(C(=O)NC3CCCC3)C2)c2ccccc12 (stereo unspecified),51.88%
17,CCn1cc(-c2cc(C(F)F)n3nc(CC(=O)O)nc3n2)cn1,-20.05%
18,CCc1nc(C2CCCN2C(=O)c2ccc(N3CCCC3)nn2)no1 (stereo unspecified),63.46%
